Results: article PMC9838217, “Structure of SALL4 zinc finger domain reveals link between AT-rich DNA binding and Okihiro syndrome”

The sequences below were run against T1, SALL4 ZFC4 WT (HT-SELEX) (Mus musculus, UniProt Q8BX22 870-940) (assay: HT-SELEX; high values mean tight binding). Conditions: protein: recombinant; vector His6-GST; dsDNA, one strand shown.
T1 sequence: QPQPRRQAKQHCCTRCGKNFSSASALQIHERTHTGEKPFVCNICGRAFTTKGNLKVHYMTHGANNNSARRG
In short: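 A 100 µl reaction of 10 mM Tris–HCl pH 7.5, 50 mM NaCl, poly(dI-dC) and DTT held purified recombinant mouse SALL4 zinc finger cluster 4 (residues 870–940, 1 µg) and library DNA (1.5 µg first cycle, 200 ng later) for 10 min at room temperature. Complexes captured on Ni2+ beads were washed, PCR-amplified and reselected for up to 6 cycles, in triplicate, then MiSeq-sequenced and scanned for 6-mers. Binding signal is the read fraction of each canonical k-mer expressed as fold change over the initial random library.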
For CATACA, the binding signal was 1.36 ± 0.0385 fold-change vs cycle 0.
CCAAAG gave a binding signal of 0.69 ± 0.0265 fold-change vs cycle 0.
GGACCA gave a binding signal of 0.389 ± 0.0179 fold-change vs cycle 0.
In the case of AACGCA, the binding signal is reported as 0.504 ± 0.0712 fold-change vs cycle 0.
Work on GCAAAA yielded a binding signal of 0.804 ± 0.0195 fold-change vs cycle 0.
GCCTAA showed a binding signal of 0.547 ± 0.0354 fold-change vs cycle 0.
ATGTAC gave a binding signal of 1.295 ± 0.0117 fold-change vs cycle 0.
For CTAAAC, the binding signal was 1.16 ± 0.0729 fold-change vs cycle 0.
With TAATTA the binding signal was 4.1 ± 0.33 fold-change vs cycle 0.
CGGTAG gave a binding signal of 0.351 ± 0.018 fold-change vs cycle 0.
In the case of CCGTAA, the binding signal is reported as 0.687 ± 0.0267 fold-change vs cycle 0.
Work on ACACCT yielded a binding signal of 0.834 ± 0.0401 fold-change vs cycle 0.
Work on ACTTGG yielded a binding signal of 0.787 ± 0.0269 fold-change vs cycle 0.
In the case of AGACCC, the binding signal is reported as 0.415 ± 0.0196 fold-change vs cycle 0.
With GGGATA the binding signal was 0.88 ± 0.0566 fold-change vs cycle 0.
CCTAAA was tested, and the binding signal was 1.13 ± 0.0805 fold-change vs cycle 0.
For CCAAGG, the binding signal was 0.457 ± 0.0202 fold-change vs cycle 0.
CATTCA was tested, and the binding signal was 1.32 ± 0.0575 fold-change vs cycle 0.
In the case of CATGCA, the binding signal is reported as 0.683 ± 0.0413 fold-change vs cycle 0.
For AGTGTA, the binding signal was 1.32 ± 0.061 fold-change vs cycle 0.
Sequence AGAAAC has a binding signal of 1.21 ± 0.0656 fold-change vs cycle 0.
With CCAGGA the binding signal was 0.465 ± 0.017 fold-change vs cycle 0.
AGCACA was tested, and the binding signal was 0.64 ± 0.039 fold-change vs cycle 0.
CAGCAA was tested, and the binding signal was 0.551 ± 0.0466 fold-change vs cycle 0.
CTTGCA showed a binding signal of 0.697 ± 0.0262 fold-change vs cycle 0.
With AGTCAT the binding signal was 1.45 ± 0.0471 fold-change vs cycle 0.
Sequence ATTGGC has a binding signal of 0.461 ± 0.0252 fold-change vs cycle 0.
CTGTCC showed a binding signal of 0.398 ± 0.039 fold-change vs cycle 0.
In the case of AATTAC, the binding signal is reported as 2.12 ± 0.116 fold-change vs cycle 0.
Work on ACTTTC yielded a binding signal of 1.28 ± 0.0405 fold-change vs cycle 0.
In the case of GTAATA, the binding signal is reported as 2.33 ± 0.177 fold-change vs cycle 0.
ACTTCT gave a binding signal of 1.44 ± 0.0317 fold-change vs cycle 0.
With AATAAA the binding signal was 3.71 ± 0.274 fold-change vs cycle 0.
With AGACTG the binding signal was 0.764 ± 0.0533 fold-change vs cycle 0.
ATGAAA showed a binding signal of 2.91 ± 0.152 fold-change vs cycle 0.
AAAATC was tested, and the binding signal was 1.66 ± 0.102 fold-change vs cycle 0.
ACGAAC gave a binding signal of 0.667 ± 0.0536 fold-change vs cycle 0.
In the case of TCACCA, the binding signal is reported as 0.829 ± 0.0293 fold-change vs cycle 0.
In the case of GGTAGA, the binding signal is reported as 0.746 ± 0.0282 fold-change vs cycle 0.
Sequence CCATTC has a binding signal of 0.803 ± 0.0377 fold-change vs cycle 0.
